In the supplement of paper PMC8975748:
Where a name gives a salt, the structure may show the parent alone.

System: Saccharomyces cerevisiae BY4741 SeMeCo community
Test: z-score of subpopulation abundance vs DMSO median, subpopulation auxotrophic for UM; higher = larger share of this subpopulation than in DMSO controls
Details: 10 µM; 24 h; SM minimal medium; subpopulation (auxotrophy): UM
Method: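 Fluorescent four-plasmid SeMeCo (self-establishing metabolically cooperating S. cerevisiae BY4741 community; plasmids pH-mRuby2, pL-mWasabi, pU-eCFP, pM-TagRFP657) was grown 24 h in minimal SM medium with each Selleck FDA-approved drug at 10 µM in 384-well plates. Cells were fixed and imaged by high-content confocal microscopy. For each auxotrophic subpopulation (and the prototroph), a z-score gives the deviation from the DMSO vehicle-control population median.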

Going from `C/C=C1\[C@H]2C=C(C)C[C@]1(N)c1ccc(=O)[nH]c1C2` [(-)-Huperzine A (HupA)] to `Cc1[nH]c(=O)c(C#N)cc1-c1ccncc1` [Milrinone], the “z-score of subpopulation abundance” value falls from 0.89 to -0.1.

First: CCC[C@@H]1C[C@@H](C(=O)N[C@@H]([C@H]2O[C@H](SC)[C@H](OP(=O)(O)O)[C@@H](O)[C@H]2O)[C@H](C)Cl)N(C)C1 [Clindamycin Phosphate]
Second: CCC(C)(C)C(=O)O[C@H]1C[C@@H](C)C=C2C=C[C@H](C)[C@H](CC[C@@H]3C[C@@H](O)CC(=O)O3)[C@H]21 [Simvastatin]
The “z-score of subpopulation abundance” value of the first is higher: 1.19 for the first, 0.62 for the second.

Compared with `CCOC(=O)C1=C(C)NC(C)=C(C(=O)OC)C1c1cccc(Cl)c1Cl` (stereo not given) [Felodipine], `O=C(O)Cc1ccccc1Nc1c(Cl)cccc1Cl` [Diclofenac Sodium] is higher in “z-score of subpopulation abundance” value: -7.8 for the first, -1.45 for the second.

Going from `CCCCNc1ccc(C(=O)OCCN(C)C)cc1` [Tetracaine HCl] to `CCCOc1ccc(C(=O)OCCN(CC)CC)cc1N` [Proparacaine HCl], the “z-score of subpopulation abundance” value falls from 0.04 to -0.06.

Going from `CCn1cc(C(=O)O)c(=O)c2cc(F)c(N3CCNCC3)nc21` [Enoxacin Sesquihydrate] to `COc1c(N2CCNC(C)C2)c(F)cc2c(=O)c(C(=O)O)cn(C3CC3)c12` (stereo not given) [Gatifloxacin], the “z-score of subpopulation abundance” value falls from 1.24 to 0.32.

First: CCCSc1ccc2[nH]c(NC(=O)OC)nc2c1 [Albendazole]
Second: CCCCOc1cc(C(=O)NCCN(CC)CC)c2ccccc2n1 [Dibucaine HCl]
The “z-score of subpopulation abundance” value of the first is higher: 0.26 for the first, 0.1 for the second.

Compared with `CN1CCC(=C2c3ccccc3CCc3sccc32)CC1` [Pizotifen Malate], `CN1CCc2cc3c(cc2C(=O)Cc2ccc4c(c2C1)OCO4)OCO3` [Protopine] is higher in “z-score of subpopulation abundance” value: -0.43 for the first, -0.23 for the second.

First: O=C(O)c1ccccc1O [Salicylic acid]
Second: CCOC(=O)c1ccc(O)cc1 [Ethylparaben]
The “z-score of subpopulation abundance” value of the first is lower: -0.89 for the first, 1.66 for the second.

First: COCCCOc1ccnc(C[S+]([O-])c2nc3ccccc3[nH]2)c1C (stereo not given) [Rebeprazole sodium]
Second: Cc1[nH]cnc1CN1CCc2c(c3ccccc3n2C)C1=O [Alosetron Hydrochloride]
The “z-score of subpopulation abundance” value of the first is lower: 0.75 for the first, 0.96 for the second.

Compared with `Cc1cc(/C=C/c2ccc3cc(N(C)C)ccc3[n+]2C)c(C)n1-c1ccccc1` [pyrvinium], `Nc1ccc(S(=O)(=O)NC(=O)c2ccccc2)cc1` [Sulfabenzamide] is lower in “z-score of subpopulation abundance” value: 1.08 for the first, -1.04 for the second.

Going from `CN(Cc1cnc2nc(N)nc(N)c2n1)c1ccc(C(=O)N[C@@H](CCC(=O)O)C(=O)O)cc1` [Methotrexate] to `Nc1nc(N)c2nc(-c3ccccc3)c(N)nc2n1` [Triamterene], the “z-score of subpopulation abundance” value falls from -4.22 to -9.3.

Going from `CCC1(c2ccccc2)C(=O)NCNC1=O` [Primidone] to `CCC1(C)CC(=O)NC1=O` (stereo not given) [Ethosuximide], the “z-score of subpopulation abundance” value falls from 0.54 to -0.4.

Going from `CN[C@@H]1[C@@H](O)[C@@H](O[C@@H]2[C@@H](O)[C@H](O[C@H]3OC(CN)=CC[C@H]3N)[C@@H](N)C[C@H]2N)OC[C@]1(C)O` [Sisomicin sulfate] to `CC[C@H]1OC(=O)[C@H](C)[C@@H](O[C@H]2C[C@@](C)(OC)[C@@H](O)[C@H](C)O2)[C@H](C)[C@@H](O[C@@H]2O[C@H](C)C[C@H](N(C)C)[C@H]2O)[C@](C)(O)C[C@@H](C)CN(C)[C@H](C)[C@@H](O)[C@]1(C)O` [Azithromycin], the “z-score of subpopulation abundance” value falls from 0.74 to -0.55.

First: N[C@@H](CCC(=O)O)C(=O)O [(S)-Glutamic acid]
Second: C[N+](C)(C)CCOC(=O)CCC(=O)OCC[N+](C)(C)C [Succinylcholine Chloride Dihydrate]
The “z-score of subpopulation abundance” value of the first is lower: -0.63 for the first, 0.5 for the second.

Going from `Oc1c(Cl)cc(Cl)cc1Sc1cc(Cl)cc(Cl)c1O` [Bithionol] to `CC1CCc2cc(F)cc3c(=O)c(C(=O)O)cn1c23` (stereo not given) [Flumequine], the “z-score of subpopulation abundance” value falls from -0.68 to -1.16.

Compared with `CC1(C)S[C@@H]2[C@H](NC(=O)[C@H](NC(=O)N3CCNC3=O)c3ccccc3)C(=O)N2[C@H]1C(=O)O` [Azlocillin sodium salt], `CN1[C@@H](CC(=O)c2ccccc2)CCC[C@H]1C[C@H](O)c1ccccc1` [Lobeline hydrochloride] is higher in “z-score of subpopulation abundance” value: -1.29 for the first, 0.92 for the second.

First: CC[C@H]1OC(=O)C[C@@H](O)[C@H](C)[C@@H](O[C@@H]2O[C@H](C)[C@@H](O)[C@H](N(C)C)[C@H]2O)[C@@H](CCN2C[C@H](C)C[C@H](C)C2)C[C@@H](C)C(=O)/C=C/C(C)=C/[C@@H]1CO[C@@H]1O[C@H](C)[C@@H](O)[C@@H](OC)[C@H]1OC [Tilmicosin phosphate]
Second: CC(=O)[C@H]1CC[C@H]2[C@@H]3CC=C4C[C@@H](O)CC[C@]4(C)[C@H]3CC[C@]12C [Pregnenolone]
The “z-score of subpopulation abundance” value of the first is higher: -0.01 for the first, -0.48 for the second.

First: CS(=O)(=O)c1ccc([C@@H](O)[C@@H](CO)NC(=O)C(Cl)Cl)cc1 [Thiamphenicol]
Second: CS(=O)(=O)c1ccc([C@@H](O)[C@@H](CF)NC(=O)C(Cl)Cl)cc1 [Florfenicol]
The “z-score of subpopulation abundance” value of the first is higher: 0.81 for the first, -0.38 for the second.

Compared with `Cc1nnc(NS(=O)(=O)c2ccc(N)cc2)s1` [Sulfamethizole], `Cc1cccc(C)c1NC(=O)C1CCCCN1C` (stereo not given) [Mepivacaine HCl] is higher in “z-score of subpopulation abundance” value: -0.65 for the first, 2.17 for the second.

Going from `O=C1CN2Cc3c(ccc(Cl)c3Cl)N=C2N1` [Anagrelide HCl] to `CCCN1CCCC[C@H]1C(=O)Nc1c(C)cccc1C` [Ropivacaine], the “z-score of subpopulation abundance” value falls from 0.39 to -0.14.
